Sampled rows, rich in hits. Any-hit rate of the full collection: about 1.6%.
Bfl-1 A1 inh: inhibitors of the anti-apoptotic protein A1, read as caspase activation | MEF A1-2A-BIM cells, Caspase-Glo 3/7 luminescence, 3 h; percent of clofoctol response, vehicle zero | caspase activation, % (test concentration not listed) | 330,000 compounds, 0.066% hits;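 active = over half of replicate activation scores above 10%, or exactly half above 10 with the replicate mean above 10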
dFosB activator: activators of mouse delta FosB homodimer; P13346; purified delta FosB, TAMRA-CDK5 oligo fluorescence polarization; percent of positive-control signal above neutral wells; activation, % at 25 µM; 340,000 compounds, 0.99% hits; AID 493131;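 active = mean activation above about 17%, with every replicate also reaching it, limit read from the data, passing the limit was not always enough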
Dyrk1A ADPGlo: blocks rat Dyrk1A kinase activity | Q63470 | ADP-Glo luminescence, NFATc1 peptide | inhibition, % at 12.5 µM | 310,000 compounds, 0.43% hits; in the data active = inhibition above about 50%;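 note: plate controls were vehicle with enzyme for no effect and no enzyme for full effect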
B2AR ag: activates human beta-2 adrenergic receptor causing internalization | 340,000 compounds, 0.43% hits | AID 504454 | Am2.2-beta2AR cells, FAP receptor internalization, flow cytometry | P07550 | response, % (test concentration not listed);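 active = response above a set limit, near 3 SD of response in nonfluorescent compounds, cut at about 42% in these data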
Target sequence (P07550 whole entry, looked up): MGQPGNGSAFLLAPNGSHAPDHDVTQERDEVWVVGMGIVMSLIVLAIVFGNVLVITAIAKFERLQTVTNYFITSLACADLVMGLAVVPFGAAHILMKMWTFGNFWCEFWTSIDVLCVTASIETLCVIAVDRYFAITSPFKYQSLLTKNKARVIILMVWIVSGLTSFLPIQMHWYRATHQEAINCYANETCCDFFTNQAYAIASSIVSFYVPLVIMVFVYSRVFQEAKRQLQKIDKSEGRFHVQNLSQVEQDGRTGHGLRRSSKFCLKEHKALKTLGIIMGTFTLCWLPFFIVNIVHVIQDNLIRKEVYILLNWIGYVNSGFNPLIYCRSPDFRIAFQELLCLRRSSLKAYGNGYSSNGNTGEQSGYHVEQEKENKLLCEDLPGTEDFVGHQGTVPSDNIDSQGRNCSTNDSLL
Beta2AR ag CP1: agonists of human beta-2 adrenergic receptor. shares compounds with B2AR ag. Am2.2-beta2AR cells, FAP surface receptor, flow cytometry; hits give low values. percent response (surface receptor), % at 10 µM. 1,100 compounds, 25% hits. AID 540358;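 active = surface receptor percent response at or below 58%, roughly 3 SD from nonfluorescent compounds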
B2AR FAP counter: counter-screen for beta-2AR agonists: fluorescence in Am2.2 cells | shares compounds with B2AR ag | FAP fluorogen flow cytometry, fluorescence counterscreen; hits give low values | calls only at 10 µM | 1,100 tested, under 10 active;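 active = percent response below a set limit in fluorescence channel 1 and below 50% in channel 8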
* = called active by the depositor; i = inactive; ? = inconclusive; . = not tested or not shown.

SMILES | Bfl-1 A1 inh | dFosB activator | Dyrk1A ADPGlo | B2AR ag | Beta2AR ag CP1 | B2AR FAP counter
CC(C)(C)c1ccc(C(=O)NCCCN2CCN(CCCNC(=O)c3ccc(C(C)(C)C)cc3)CC2)cc1 | 0 | 11 | -2 | 49* | 81 | i
CNC[C@H](NC[C@@H](NCCCc1ccccc1)c1ccccc1)[C@H](C)O | 1 | 2 | -2 | 55* | 107 | i
OC(CNCCc1ccc(Cl)cc1)COc1ccc2ccccc2c1 (stereo not drawn) | . | 4 | 3 | 14 | . | .
Cc1ccc2c(C)c(C(=O)N(C)C(C)c3ccon3)oc2c1C (stereo not drawn) | 0 | -12 | 0 | -10 | . | .
CC(C)[C@H](NC(=O)c1ccccc1)C(=O)OCC(=O)c1ccc2c(c1)NC(=O)CO2 | -1 | -9 | 2 | 4 | . | .
CC(C)(C)c1ccc(C(=O)NCCN2CCOCC2)cc1 | 0 | -2 | 6 | 0 | . | .
Cn1cc(CN2CCC(Oc3ccc(C(=O)N4CCCCC4)cc3)CC2)cn1 | 0 | -12 | 7 | -2 | . | .
O=[N+]([O-])c1ccc2[nH]nc(-c3ccccc3)c2c1 | 0 | -5 | 41 | 3 | . | .
CCCC(=O)N1CCN(c2ccc(NC(=O)c3ccc([N+](=O)[O-])o3)cc2Cl)CC1 | . | 3 | 5 | 42* | 4.8* | i
O=C(CCc1ccc(S(=O)(=O)N2CCOCC2)cc1)Nc1nc(COc2ccccc2)cs1 | 0 | -11 | -9 | 62* | 20* | i
Cc1ccc(NC(=O)C2CCCO2)c(Br)c1 (stereo not drawn) | 0 | 2 | 0 | 0 | . | .
Cc1ccc2c(c1)N(C(=O)CCC(=O)NCCCN1CCOCC1)CCO2 | -2 | -1 | 2 | 1 | . | .
CCOC(=O)c1cnc(SCCc2ccccc2)nc1N | -4 | -2 | 7 | -5 | . | .
CCOC(=O)COc1cccc2c(=O)n(CC(=O)NCc3ccc(F)cc3)ccc12 | 2 | 4 | 2 | 51* | 74 | i
Cc1ccc(O)c(Nc2nc(-c3ccccc3)nc3ccccc23)c1 | 0 | -4 | 15 | 5 | . | .
CC(=O)Nc1ccc2c(c1)C(N1CC3CCC(CC3)C1)c1ccccc1-2 (stereo not drawn) | . | -2 | . | 43* | 97 | i
CC1(C)C(C=C(Cl)Cl)C1C(=O)N1CCN(Cc2ccccc2)CC1 (stereo not drawn) | 0 | -6 | 1 | -3 | . | .
COC(=O)c1ccc(N2CCN(C)CC2)c(NC(=O)c2sc3ccccc3c2Cl)c1 | 0 | -6 | . | 71* | 82 | i
OC(CNC1Cc2ccccc2C1)c1ccccc1 (stereo not drawn) | 0 | 3 | 6 | -10 | 123 | i
C=CCn1c(C)cc(C(=O)COc2ccc(N(C)S(=O)(=O)c3ccc(NC(C)=O)cc3)cc2)c1C | 1 | -13 | -1 | 44* | 130 | i
N#C/C(=C\c1c(Cl)cccc1Cl)c1nc2ccccc2o1 | 1 | 2 | 7 | -3 | 142 | i
COc1ccccc1CNCC(O)Cn1c2ccccc2c2ccccc21 (stereo not drawn) | 1 | ? | 3 | 55* | 111 | i
COc1ccc([C@@H]2CC(=O)c3c(O)cc(O[C@@H]4OC(CO[C@@H]5OC(C)[C@H](O)[C@H](O)C5O)[C@@H](O)[C@@H](O)C4O)cc3O2)cc1O (stereo partly drawn) | -1 | 4 | 12 | -3 | . | .
COc1ccc(/C=N/NC(=O)c2ccc(COc3ccccc3Cl)o2)c(OC)c1C | 2 | -12 | -5 | -1 | . | .
Cc1ccc(NS(=O)(=O)c2cc(C(=O)Nc3cccnc3)ccc2C)cc1 | 1 | -12 | -5 | -3 | . | .
Cc1ccccc1C(=O)NNC(=O)c1cc(S(=O)(=O)N2CCOCC2)ccc1C | 0 | -3 | -2 | 3 | . | .
Cc1cc(-c2ccn[nH]2)c(C)s1 | 0 | 0 | -3 | -1 | . | .
Cc1cccc(NC(=O)N2CCC(C(=O)c3ccc(F)cc3)CC2)c1 | 0 | -2 | 3 | 75* | 105 | i
CC(=O)Nc1ccc(C=NNc2ccc([N+](=O)[O-])cn2)cc1 | . | 3 | 4 | -4 | . | .
